The values below come from ChEMBL document CHEMBL1961873, “Compounds: GSK PKIS; Assays: Nanosyn kinase panel” (2012).

Assay [1] addresses Dual specificity protein kinase CLK3 (Homo sapiens) (UniProt P49761). Conditions: at 1 µM.
Assay [2] addresses Dual specificity tyrosine-phosphorylation-regulated kinase 1A (Homo sapiens) (UniProt Q13627). Conditions: at 0.1 µM.
The target is the same in assay [3]. As to conditions: at 1 µM.
Assay [4] concerns the target Dual specificity tyrosine-phosphorylation-regulated kinase 1B (Homo sapiens) (UniProt Q9Y463). Conditions: at 0.1 µM.
The target is the same in assay [5]. As to conditions: at 1 µM.
Assay [6] deals with T1, Dual specificity tyrosine-phosphorylation-regulated kinase 2 (Homo sapiens) (UniProt Q92630).
T1 sequence (whole entry): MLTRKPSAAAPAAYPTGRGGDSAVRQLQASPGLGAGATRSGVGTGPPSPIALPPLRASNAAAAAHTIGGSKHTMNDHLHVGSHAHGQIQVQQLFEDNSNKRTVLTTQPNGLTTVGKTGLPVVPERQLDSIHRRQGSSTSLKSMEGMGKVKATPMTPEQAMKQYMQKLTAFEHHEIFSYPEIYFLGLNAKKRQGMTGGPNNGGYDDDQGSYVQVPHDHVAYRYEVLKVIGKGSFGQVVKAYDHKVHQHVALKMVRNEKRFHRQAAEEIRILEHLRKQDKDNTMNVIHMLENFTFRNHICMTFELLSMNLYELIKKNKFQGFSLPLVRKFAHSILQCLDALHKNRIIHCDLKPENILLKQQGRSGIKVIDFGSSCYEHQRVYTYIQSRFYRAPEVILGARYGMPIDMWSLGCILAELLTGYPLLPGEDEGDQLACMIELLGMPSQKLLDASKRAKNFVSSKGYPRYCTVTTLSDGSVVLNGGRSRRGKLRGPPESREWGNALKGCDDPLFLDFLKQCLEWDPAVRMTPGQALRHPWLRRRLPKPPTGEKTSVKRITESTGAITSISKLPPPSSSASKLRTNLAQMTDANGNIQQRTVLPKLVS
Conditions: at 0.1 µM.

For assay [7], the target named is T1, Dual specificity tyrosine-phosphorylation-regulated kinase 2 (Homo sapiens). Conditions: at 1 µM.
Assay [8] addresses Glycogen synthase kinase-3 alpha (Homo sapiens) (UniProt P49840). As to conditions: at 0.1 µM.
Assay [9] shares this target. As to conditions: at 1 µM.
In assay [10] the target is Glycogen synthase kinase-3 beta (Homo sapiens) (UniProt P49841). Conditions: at 0.1 µM.
Assay [11] shares this target. As to conditions: at 1 µM.
For assay [12], the target named is Homeodomain-interacting protein kinase 1 (Homo sapiens) (UniProt Q86Z02). As to conditions: at 0.1 µM.
Assay [13] shares this target. Conditions: at 1 µM.
Assay [14] concerns the target T2, Homeodomain-interacting protein kinase 4 (Homo sapiens) (UniProt Q8NE63).
T2 sequence (whole entry): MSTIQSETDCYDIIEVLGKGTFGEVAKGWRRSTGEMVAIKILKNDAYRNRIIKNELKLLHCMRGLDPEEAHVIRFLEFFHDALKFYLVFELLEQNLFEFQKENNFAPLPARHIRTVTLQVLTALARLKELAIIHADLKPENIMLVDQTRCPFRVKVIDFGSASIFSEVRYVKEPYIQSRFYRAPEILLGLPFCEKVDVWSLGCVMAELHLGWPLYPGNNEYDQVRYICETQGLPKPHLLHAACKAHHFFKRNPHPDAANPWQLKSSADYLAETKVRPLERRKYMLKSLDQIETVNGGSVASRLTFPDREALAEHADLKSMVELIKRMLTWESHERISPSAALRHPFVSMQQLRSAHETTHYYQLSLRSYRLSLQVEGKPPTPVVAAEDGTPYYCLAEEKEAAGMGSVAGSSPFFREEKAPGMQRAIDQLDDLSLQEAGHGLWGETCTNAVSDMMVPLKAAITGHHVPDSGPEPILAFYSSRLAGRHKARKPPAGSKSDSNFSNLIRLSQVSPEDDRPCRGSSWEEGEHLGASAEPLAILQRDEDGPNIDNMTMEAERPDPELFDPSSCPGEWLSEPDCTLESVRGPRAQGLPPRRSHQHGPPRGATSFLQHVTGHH
Conditions: at 0.1 µM.

Assay [15] deals with T2, Homeodomain-interacting protein kinase 4 (Homo sapiens). Conditions: at 1 µM.
Assay [16] concerns the target Mitogen-activated protein kinase 9 (Homo sapiens) (UniProt P45984). As to conditions: at 0.1 µM.
Assay [17] shares this target. Conditions: at 1 µM.
Assay [18] has as its target Mitogen-activated protein kinase 1 (Homo sapiens) (UniProt P28482). As to conditions: at 0.1 µM.
The target is the same in assay [19]. Conditions: at 1 µM.
Assay [20] has as its target Mitogen-activated protein kinase 3 (Homo sapiens) (UniProt P27361). Conditions: at 0.1 µM.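 Also: each value is a mean inhibition figure.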

The inhibition is the change of the read-out against control, counted positive when it falls.

Chain of Glycogen synthase kinase-3 beta (Homo sapiens) (P49841 whole entry, looked up): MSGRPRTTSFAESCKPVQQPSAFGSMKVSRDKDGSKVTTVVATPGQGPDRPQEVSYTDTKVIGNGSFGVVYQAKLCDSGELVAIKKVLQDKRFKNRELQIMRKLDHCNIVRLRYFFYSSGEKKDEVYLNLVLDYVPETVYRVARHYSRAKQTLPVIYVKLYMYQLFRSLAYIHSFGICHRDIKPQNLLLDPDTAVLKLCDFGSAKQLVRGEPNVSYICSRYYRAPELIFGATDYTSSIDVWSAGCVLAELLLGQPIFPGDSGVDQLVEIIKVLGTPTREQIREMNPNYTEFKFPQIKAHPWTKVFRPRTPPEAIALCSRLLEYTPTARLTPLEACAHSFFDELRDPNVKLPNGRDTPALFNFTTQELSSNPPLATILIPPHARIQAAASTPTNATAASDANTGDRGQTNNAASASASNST
Chain of Glycogen synthase kinase-3 alpha (Homo sapiens) (P49840 2-483 limits assumed): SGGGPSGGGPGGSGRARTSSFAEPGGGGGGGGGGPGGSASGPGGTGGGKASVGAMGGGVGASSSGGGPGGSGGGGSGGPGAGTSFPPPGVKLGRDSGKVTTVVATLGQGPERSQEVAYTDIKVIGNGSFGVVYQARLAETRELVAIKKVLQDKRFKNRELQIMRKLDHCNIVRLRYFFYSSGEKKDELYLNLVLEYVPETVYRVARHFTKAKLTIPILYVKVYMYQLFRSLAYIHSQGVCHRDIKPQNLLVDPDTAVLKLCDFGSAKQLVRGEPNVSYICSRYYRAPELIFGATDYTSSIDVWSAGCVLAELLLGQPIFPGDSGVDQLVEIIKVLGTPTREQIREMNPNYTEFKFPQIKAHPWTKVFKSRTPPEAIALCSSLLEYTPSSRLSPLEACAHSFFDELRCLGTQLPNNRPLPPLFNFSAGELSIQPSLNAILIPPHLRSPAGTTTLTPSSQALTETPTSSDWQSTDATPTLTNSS
Chain of Homeodomain-interacting protein kinase 1 (Homo sapiens) (Q86Z02 whole entry, looked up): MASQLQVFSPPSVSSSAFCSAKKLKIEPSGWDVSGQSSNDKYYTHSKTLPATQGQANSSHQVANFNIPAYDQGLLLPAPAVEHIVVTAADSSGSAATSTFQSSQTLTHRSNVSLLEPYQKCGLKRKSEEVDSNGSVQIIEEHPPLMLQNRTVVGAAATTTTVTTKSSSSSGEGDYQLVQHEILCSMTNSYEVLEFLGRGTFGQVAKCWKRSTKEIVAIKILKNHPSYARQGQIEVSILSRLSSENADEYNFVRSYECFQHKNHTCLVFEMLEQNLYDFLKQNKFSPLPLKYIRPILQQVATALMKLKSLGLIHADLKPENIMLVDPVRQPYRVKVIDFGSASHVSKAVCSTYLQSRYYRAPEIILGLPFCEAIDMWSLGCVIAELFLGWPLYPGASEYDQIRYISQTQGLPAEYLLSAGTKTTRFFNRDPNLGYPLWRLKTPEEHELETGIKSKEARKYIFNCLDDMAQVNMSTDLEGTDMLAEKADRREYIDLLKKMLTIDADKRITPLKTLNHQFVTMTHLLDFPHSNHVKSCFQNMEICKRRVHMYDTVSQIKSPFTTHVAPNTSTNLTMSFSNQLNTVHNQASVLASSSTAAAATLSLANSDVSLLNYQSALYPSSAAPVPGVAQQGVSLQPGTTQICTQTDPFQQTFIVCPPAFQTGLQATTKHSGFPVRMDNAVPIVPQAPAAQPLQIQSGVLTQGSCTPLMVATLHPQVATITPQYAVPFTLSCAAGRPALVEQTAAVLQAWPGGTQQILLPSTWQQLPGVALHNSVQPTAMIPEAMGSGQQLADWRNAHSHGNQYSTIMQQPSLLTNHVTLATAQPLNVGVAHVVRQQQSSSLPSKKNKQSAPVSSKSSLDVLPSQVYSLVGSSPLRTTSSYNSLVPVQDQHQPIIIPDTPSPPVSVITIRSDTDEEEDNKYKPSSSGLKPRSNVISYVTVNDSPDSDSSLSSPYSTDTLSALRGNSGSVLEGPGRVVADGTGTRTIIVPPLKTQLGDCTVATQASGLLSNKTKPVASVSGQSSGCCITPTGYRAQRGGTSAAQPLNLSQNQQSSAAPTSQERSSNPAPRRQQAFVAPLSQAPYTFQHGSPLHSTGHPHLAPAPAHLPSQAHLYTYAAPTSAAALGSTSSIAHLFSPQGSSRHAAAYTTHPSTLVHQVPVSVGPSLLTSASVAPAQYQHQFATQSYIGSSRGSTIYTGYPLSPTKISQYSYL
Chain of Mitogen-activated protein kinase 3 (Homo sapiens) (P27361 whole entry): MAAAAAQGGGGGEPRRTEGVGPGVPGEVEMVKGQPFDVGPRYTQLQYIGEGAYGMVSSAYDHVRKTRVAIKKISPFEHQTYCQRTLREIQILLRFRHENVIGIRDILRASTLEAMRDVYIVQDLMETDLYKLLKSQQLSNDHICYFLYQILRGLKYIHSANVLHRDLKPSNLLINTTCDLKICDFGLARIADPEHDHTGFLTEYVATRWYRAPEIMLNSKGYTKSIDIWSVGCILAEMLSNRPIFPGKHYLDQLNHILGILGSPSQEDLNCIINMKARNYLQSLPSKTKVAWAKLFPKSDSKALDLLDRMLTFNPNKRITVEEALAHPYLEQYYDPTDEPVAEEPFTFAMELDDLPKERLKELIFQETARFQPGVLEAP
Chain of Dual specificity protein kinase CLK3 (Homo sapiens) (P49761 whole entry, looked up): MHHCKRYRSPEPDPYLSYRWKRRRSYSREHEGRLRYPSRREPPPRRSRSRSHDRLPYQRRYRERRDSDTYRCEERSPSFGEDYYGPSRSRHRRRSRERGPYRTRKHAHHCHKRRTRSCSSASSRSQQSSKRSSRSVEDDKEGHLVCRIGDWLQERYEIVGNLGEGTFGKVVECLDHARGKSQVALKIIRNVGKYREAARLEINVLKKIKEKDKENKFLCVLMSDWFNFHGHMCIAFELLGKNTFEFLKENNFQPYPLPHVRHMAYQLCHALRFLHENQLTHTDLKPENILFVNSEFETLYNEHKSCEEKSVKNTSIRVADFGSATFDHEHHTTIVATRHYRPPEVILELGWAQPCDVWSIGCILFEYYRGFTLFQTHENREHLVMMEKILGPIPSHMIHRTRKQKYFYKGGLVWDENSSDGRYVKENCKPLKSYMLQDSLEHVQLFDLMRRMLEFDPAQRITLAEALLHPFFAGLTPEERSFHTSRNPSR
Chain of Mitogen-activated protein kinase 1 (Homo sapiens) (P28482 whole entry): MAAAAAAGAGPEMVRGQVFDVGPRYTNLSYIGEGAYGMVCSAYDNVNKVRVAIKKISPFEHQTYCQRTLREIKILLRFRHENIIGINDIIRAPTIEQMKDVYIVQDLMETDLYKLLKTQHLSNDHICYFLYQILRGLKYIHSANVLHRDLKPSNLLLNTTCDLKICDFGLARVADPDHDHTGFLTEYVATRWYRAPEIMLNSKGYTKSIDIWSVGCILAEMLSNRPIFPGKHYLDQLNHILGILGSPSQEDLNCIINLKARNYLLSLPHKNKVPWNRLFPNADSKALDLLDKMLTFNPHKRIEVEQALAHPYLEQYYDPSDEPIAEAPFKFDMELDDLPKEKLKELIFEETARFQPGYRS
Chain of Mitogen-activated protein kinase 9 (Homo sapiens) (P45984 whole entry, looked up): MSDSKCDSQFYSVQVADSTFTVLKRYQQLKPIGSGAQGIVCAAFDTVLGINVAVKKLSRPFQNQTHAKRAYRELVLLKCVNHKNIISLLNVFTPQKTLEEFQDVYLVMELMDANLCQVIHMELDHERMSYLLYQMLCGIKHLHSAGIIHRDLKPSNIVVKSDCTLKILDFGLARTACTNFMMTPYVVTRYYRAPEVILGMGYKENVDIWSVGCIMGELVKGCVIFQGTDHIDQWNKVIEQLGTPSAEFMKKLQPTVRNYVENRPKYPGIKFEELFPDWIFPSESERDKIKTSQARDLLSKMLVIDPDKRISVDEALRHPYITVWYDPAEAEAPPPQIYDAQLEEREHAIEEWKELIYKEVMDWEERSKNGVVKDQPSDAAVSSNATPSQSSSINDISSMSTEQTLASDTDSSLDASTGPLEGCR
Chain of Dual specificity tyrosine-phosphorylation-regulated kinase 1B (Homo sapiens) (Q9Y463 whole entry, looked up): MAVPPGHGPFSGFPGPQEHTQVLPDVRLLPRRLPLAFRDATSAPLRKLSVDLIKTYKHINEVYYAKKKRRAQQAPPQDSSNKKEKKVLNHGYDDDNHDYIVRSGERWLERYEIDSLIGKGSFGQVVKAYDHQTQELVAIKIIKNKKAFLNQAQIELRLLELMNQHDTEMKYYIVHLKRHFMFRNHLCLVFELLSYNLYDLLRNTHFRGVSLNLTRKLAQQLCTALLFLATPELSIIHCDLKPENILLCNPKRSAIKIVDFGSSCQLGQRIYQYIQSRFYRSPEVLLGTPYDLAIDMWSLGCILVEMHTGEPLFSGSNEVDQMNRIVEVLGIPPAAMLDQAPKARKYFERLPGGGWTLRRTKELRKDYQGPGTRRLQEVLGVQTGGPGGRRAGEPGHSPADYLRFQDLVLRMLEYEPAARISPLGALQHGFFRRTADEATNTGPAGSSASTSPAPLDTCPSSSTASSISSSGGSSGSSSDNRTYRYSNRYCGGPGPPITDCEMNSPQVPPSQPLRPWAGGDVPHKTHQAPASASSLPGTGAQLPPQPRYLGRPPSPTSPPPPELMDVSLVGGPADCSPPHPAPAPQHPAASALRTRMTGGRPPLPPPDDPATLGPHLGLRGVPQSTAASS

`N#Cc1c(NC(=O)c2ccc(F)cc2)sc2c1CCCC2`: the inhibition in [1] is 0.61%; in [2] it was 0.28%; in assay [3] it was 3.62%; in assay [4], -0.66%; in assay [5], 1.05%; in assay [6], -0.13%. The inhibition was 0.26% in assay [7]; 0.69% in [8]; 2.28% in assay [9]; -0.51% in assay [10]; 3.45% in [11]; -1.95% in assay [12]. Moreover, the inhibition in assay [13] was -1.66%; in [14], -1.19%; in [15], -0.61%; in [16] it was 2.17%; in assay [17], 2.49%; in assay [18] it was 0.39%. Moreover, the inhibition in assay [19] was 1.25%; in [20], -1.04%.

As to `CS(=O)(=O)CCNCc1coc(-c2ccc3ncnc(Nc4ccc(OCc5ccccc5)cc4)c3c2)c1`, the inhibition in assay [1] is 0.66%; in assay [2], 1.48%; in assay [3], 2.33%; in assay [4] it was -0.25%; in assay [5], 1.83%; in assay [6], 3.02%. Also, the inhibition in assay [7] was 4.76%; in [8], 2.99%; in [9], 4.78%; in [10], 2.21%; in assay [11] it was 6.33%; in assay [12], -1.59%. In addition, the inhibition in assay [13] worked out at 2.97%; in assay [14], 0.96%; in assay [15], 8.92%; in [16] it was 1.82%; in assay [17], 2.72%; in assay [18], 2.46%. In addition, the values for the inhibition in assay [19] and in assay [20] were 3.11% and 3.44%, respectively.

Take `c1cc(-c2cnn3nc(N4CCOCC4)ccc23)nc(NC2CC2)n1`: the inhibition was determined as 8.62% in [1]; 7.48% in assay [2]; 40.4% in assay [3]; 6.08% in assay [4]; 35.8% in assay [5]; 5.57% in [6]. In addition, the inhibition in assay [7] worked out at 32.8%; in assay [8], 4.47%; in assay [9], 26.4%; in assay [10], 2.95%; in assay [11] it was 18.2%; in [12], 3.36%. Moreover, the inhibition was determined as 29% in assay [13]; 4.39% in assay [14]; 20.6% in assay [15]; 5.03% in assay [16]; 26.1% in assay [17]; 1.45% in [18]. The inhibition is 7.25% in assay [19] and 4.13% in [20].

As to `CC1=C(C(=O)Nc2cc(Cl)c3[nH]ncc3c2)C(c2ccc(C(F)(F)F)cc2)CC(=O)N1` (stereo not given), the inhibition in assay [1] is 1.64%; in assay [2] it was 1.66%; in assay [3], 2.44%; in assay [4], -1.21%; in assay [5], -0.06%; in assay [6], 2.57%. Also, the inhibition in assay [7] was 2.68%; in assay [8], 0.24%; in assay [9], -1.53%; in assay [10], 0.14%; in assay [11], 2.19%; in [12], -0.91%. Also, the inhibition was -0.78% in [13]; -0.54% in assay [14]; 2.16% in assay [15]; 3.86% in assay [16]; 2.16% in assay [17]; 7.37% in assay [18]. In addition, the inhibition in assay [19] is 35.4%; in [20], 6.64%.

Take `CCN1CCC(CC(=O)Nc2n[nH]c3nnc(-c4cccc(F)c4F)cc23)CC1`: the inhibition came to 2.16% in assay [1]; 10.4% in assay [2]; 53.1% in assay [3]; 7.85% in [4]; 46.9% in [5]; 1.7% in assay [6]. In addition, the inhibition in assay [7] is 5.64%; in assay [8], 88.8%; in [9], 93.9%; in assay [10], 85%; in assay [11] it was 94.4%; in [12] it was -3.8%. Further, the inhibition is 8.59% in [13]; 0.11% in [14]; 3% in [15]; 2.02% in assay [16]; -0.48% in assay [17]; 4.04% in assay [18]. Also, the inhibition in assay [19] came to 2.72%; in [20], 3.44%.

As for `Cc1cccc2c1NC(=O)/C2=N\Nc1ccc(S(N)(=O)=O)cc1`, the inhibition in assay [1] stood at 3.84%; in [2], 1.06%; in assay [3], 5.61%; in assay [4], 0.89%; in assay [5], 1.16%; in assay [6] it was 2.62%. Further, the inhibition in [7] worked out at 3.24%; in [8], 3.97%; in assay [9], 8.42%; in assay [10], 3.71%; in assay [11], 7.38%; in [12], 1.24%. The inhibition in assay [13] worked out at 4.95%; in assay [14] it was 2.16%; in assay [15], 1.3%; in assay [16] it was 1.94%; in assay [17], 4.49%; in assay [18] it was 2.25%. In addition, the inhibition in assay [19] was found to be 0.43%; in assay [20] it was 2.41%.

Consider `CC(C)(CO)CNC(=O)c1ccc2c(c1)/C(=N/Nc1ccc(S(N)(=O)=O)cc1)C(=O)N2`, for which the inhibition is 9.15% in assay [1]; -0.06% in assay [2]; 7.83% in [3]; -0.36% in [4]; 1% in assay [5]; 0.82% in assay [6]. For the same molecule, the inhibition in [7] is 9.64%; in assay [8], 23.2%; in assay [9] it was 65.2%; in [10], 22.4%; in assay [11] it was 66.8%; in assay [12], -4.78%. The inhibition is 13.1% in assay [13]; -0.55% in assay [14]; 4.55% in assay [15]; -0.59% in assay [16]; 8.39% in [17]; 8.62% in [18]. Moreover, the inhibition in [19] turned out to be 42.1%; in assay [20], 1.78%.
